Assay outcomes (PubChem BioAssay)
Sampled rows, rich in hits. Any-hit rate of the full collection: about 28%.
CYP2C9 act: activators of human CYP2C9. recombinant CYP2C9, luciferin-H conversion, luminescence; hits give high values; factor 1 = untreated enzyme, 0 = blocked. AID 1024. 96,000 compounds, 1.4% hits. activation factor at 5 µM. P11712;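 active = activation factor of 2 or more for CYP2C9 at a 5 µM dose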
Mac1 fbg inh: blocks human CD11b/CD18 adhesion to fibrinogen; P05107+P11215; 93,000 compounds, 0.54% hits; inhibition, % at 10 µM; K562 CD11b/CD18 adhesion to fibrinogen, ATPlite luminescence; Mn2+ added to activate the integrin;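 active = primary inhibition of 50% or more at 10 µM, then 40% or more on retest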
Target sequence (P05107 whole entry, looked up, other chains not shown): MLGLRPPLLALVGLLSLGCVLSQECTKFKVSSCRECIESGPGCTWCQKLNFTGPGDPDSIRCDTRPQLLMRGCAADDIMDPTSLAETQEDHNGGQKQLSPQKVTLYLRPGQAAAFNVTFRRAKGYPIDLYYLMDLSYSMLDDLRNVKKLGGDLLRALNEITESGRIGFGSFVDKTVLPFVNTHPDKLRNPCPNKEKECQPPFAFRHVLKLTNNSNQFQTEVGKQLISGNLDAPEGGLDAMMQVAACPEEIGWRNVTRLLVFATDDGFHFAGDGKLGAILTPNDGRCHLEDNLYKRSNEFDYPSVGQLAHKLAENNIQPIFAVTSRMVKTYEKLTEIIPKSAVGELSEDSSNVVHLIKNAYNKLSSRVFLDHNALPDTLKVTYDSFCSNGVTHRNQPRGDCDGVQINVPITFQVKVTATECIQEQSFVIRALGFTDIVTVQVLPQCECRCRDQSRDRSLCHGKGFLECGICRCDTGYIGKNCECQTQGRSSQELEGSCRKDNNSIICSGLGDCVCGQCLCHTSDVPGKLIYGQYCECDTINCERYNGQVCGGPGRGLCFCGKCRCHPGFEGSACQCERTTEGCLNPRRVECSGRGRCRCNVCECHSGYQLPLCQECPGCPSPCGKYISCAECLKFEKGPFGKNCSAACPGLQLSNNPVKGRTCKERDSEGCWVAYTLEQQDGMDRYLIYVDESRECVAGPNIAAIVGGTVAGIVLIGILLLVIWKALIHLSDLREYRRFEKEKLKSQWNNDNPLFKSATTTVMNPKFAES
CYP2C19 inhib: blocks human cytochrome P450 2C19; P33261; CYP2C19 Supersomes, luciferin-H EGE luminescence, 30 min; inhibition, % at 5 µM; 96,000 compounds, 21% hits; AID 778;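 active = CYP2C19 inhibition above a set limit at 5 µM in the primary screen, cut at about 50% in these data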
CD11b adhes enh: enhancers of human CD11b/CD18 binding to fibrinogen | AID 1499 | 93,000 compounds, 0.07% hits | K562 CD11b/CD18 adhesion to fibrinogen, ATPlite luminescence | activation, % at 10 µM;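 active = 10 µM primary screen giving 50% or more activity, confirmed by 40% or more on retest at that dose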
CYP2C19 act: activators of human cytochrome P450 2C19; P33261; recombinant CYP2C19, luciferin-H EGE luminescence; hits give high values; 0 = fully inhibited enzyme, 1 = untreated enzyme; activation factor at 5 µM; 96,000 tested, under 10 active; AID 1025;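 active = activation factor of at least 2 at 5 µM in the primary screen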
CYP2C9 inh: blocks human cytochrome P450 2C9 | inhibition, % at 5 µM | CYP2C9 Supersomes, luciferin-H conversion, luminescence | 96,000 compounds, 20% hits | AID 777;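 active = blocking of liver enzyme CYP2C9 beyond about 50% at 5 µM, limit read from the data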
Of the large screens only hits and unclear results are named; the others gave an inactive call.

COc1ccc(CNC(=O)CCc2c(C)nc3ncnn3c2C)cc1	none
CN(C)C(=O)CSc1nc2ccccc2c(=O)[nH]1	none
CCN(C1CCCCC1)S(=O)(=O)c1ccc(C(=O)O)cc1	none
COc1ccccc1C1CN(c2ccc(F)cc2F)N=C1c1cccs1 (stereo not given)	CYP2C19 inhib 70, CYP2C9 inh 91
COCCCNC(=O)CN(c1ccc(Cl)c(Cl)c1)S(C)(=O)=O	none
CCCOc1ccc(C(=O)N2CCN(c3ccc(NC(=O)CC)cc3Cl)CC2)cc1	CYP2C19 inhib 96, CYP2C9 inh 86
CCN1C/C(=C\c2cccc(C)c2)c2nc3ccccc3c(C(=O)O)c2C1	none (no result: Mac1 fbg inh, CD11b adhes enh)
CCOc1cccc(OCCOCCn2cnc3ccccc3c2=O)c1	CYP2C19 inhib 93.7, CYP2C9 inh 86.5
COCCCNC(c1ccccc1)c1ccncc1 (stereo not given)	CYP2C19 inhib 86, CYP2C9 inh 65
O=C(Nc1ccccc1N(C(=O)c1ccco1)S(=O)(=O)c1cccs1)c1ccco1	CYP2C9 inh 74.8
CNC(=O)c1ccc(-n2nc(C)cc2-c2ccccc2)cc1	none (no result: Mac1 fbg inh, CD11b adhes enh)
O=C(Nc1cccnc1)C(Cc1ccccc1)n1cccc1 (stereo not given)	none
O=C(NC1CCCCC1)C(c1cccs1)N(Cc1cccs1)C(=O)c1ccco1 (stereo not given)	CYP2C19 inhib 55, CYP2C9 inh 53
Cc1ccccc1SCc1noc(C(=O)NC(C)C)c1C(=O)O	none (no result: Mac1 fbg inh, CD11b adhes enh)
CCC(=O)N1CCc2cc(S(=O)(=O)CCC(=O)NCCc3ccc(OC)c(OC)c3)ccc21	CYP2C9 inh 55.1
COc1ccc(-c2nnc3ccc(SCC(=O)N4CCCCCC4)nn23)cc1OC	none
Cc1cccc2sc(NC(=O)C3c4ccccc4Oc4ccccc43)nc12	CYP2C9 inh 80
COc1cccc(NC(=O)Cc2cn(C)c3ccccc23)c1	CYP2C9 act 3.8
CC(C)CC(NC(=O)C1CCCCC1)C(=O)N1CCN(c2ccccn2)CC1 (stereo not given)	none
N#CC1=C(N)Oc2n[nH]c(-c3ccccc3)c2C1c1cccc(OC(=O)N2CCOCC2)c1 (stereo not given)	CYP2C9 inh 56.8
CC(C)COc1ccc(/C(O)=C2/C(=O)C(=O)N(CCN(C)C)C2c2ccncc2)cc1 (stereo not given)	none
Cc1ccc(CN2CCSc3ccc(C(=O)N4CCN(c5ncccn5)CC4)cc32)cc1	CYP2C19 inhib 97.0, CYP2C9 inh 92.6
CCOc1cccc(CNn2cnnc2)c1OCc1ccccc1Cl	CYP2C19 inhib 76
COc1cccc(C2CC(c3cccc(C)c3)n3ncnc3N2)c1 (stereo not given)	CYP2C19 inhib 74.1, CYP2C9 inh 67.3
Cc1ccc(/C=N\NC(=O)Cn2c(C)nc3ccccc32)o1	none
Clc1ccc(-c2nnc3sc(Cc4cccs4)nn23)c(Cl)c1	CYP2C19 inhib 87, CYP2C9 inh 78
O=C(O)CCc1nnc2n(Cc3ccc(F)cc3)c(=O)c3ccccc3n12	none
COC(=O)CC(NC(=O)c1ccc(C)cc1)c1ccccc1 (stereo not given)	CYP2C19 inhib 69
O=C(c1ccc(NC(=S)Nc2ccc(Cl)c(Cl)c2)cc1)N1CCCC1	none (no result: CYP2C9 act, CYP2C19 inhib, CYP2C19 act, CYP2C9 inh)
Cc1ccc(-c2nnc(NCc3nc4ccccc4[nH]3)c3ccccc23)cc1S(=O)(=O)N(C)C	none (no result: CYP2C9 act, CYP2C19 inhib, CYP2C19 act, CYP2C9 inh)
O=C(NCc1cccs1)c1cc(C2CC2)on1	none
Cc1ccc(OCC(=O)OCC(=O)c2c(N)n(C)c(=O)n(C)c2=O)cc1C	CYP2C19 inhib 60
Cc1nnc(SCC(=O)Nc2nccs2)[nH]c1=O	none (no result: Mac1 fbg inh, CD11b adhes enh)
Cc1cccc(C2CC(c3ccc(Br)cc3)Nc3nc(N)nn32)c1 (stereo not given)	CYP2C19 inhib 77
CC(C)(C)c1ccc(C(=O)NC(Cc2ccccc2)C(=O)O)cc1 (stereo not given)	none (no result: Mac1 fbg inh, CD11b adhes enh)
O=C(NCc1ccco1)C1CCCN(S(=O)(=O)c2cccc3cccnc23)C1 (stereo not given)	CYP2C9 act 4.1, CYP2C19 inhib 70.4
CCn1c(=O)c2cc(C(=O)N3CCOCC3)sc2c2ccccc21	none
O=C(Nc1ncc(Br)s1)C(Cc1ccccc1)n1cccc1 (stereo not given)	Mac1 fbg inh 79, CYP2C19 inhib 88, CYP2C9 inh 97
S=c1[nH]nc(-c2ccncc2)n1Cc1ccco1	CYP2C9 inh 61.3
COCCCNC(=O)COc1ccc(S(=O)(=O)Nc2ccccc2)cc1	none
COc1ccc(C(=O)NCCSCc2ccccc2C)cc1	CYP2C19 inhib 55.3, CYP2C9 inh 52.3
COc1cccc(NC(=O)CCCn2c(=O)[nH]c3ccccc3c2=O)c1	CYP2C9 inh 72
c1ccc(OCCCCN2CCOCC2)cc1	none
CCOc1ccc(NC(=O)CCN2CCN(c3ccccc3OC)CC2)cc1	none
CCSc1nnc(-c2cccnc2)n1-c1ccc(C)c(Cl)c1	none
O=C(COc1ccc(S(=O)(=O)N2CCOCC2)cc1)Nc1ccccc1C(F)(F)F	none
CC(=O)N1CCc2cc(S(=O)(=O)NCCC(=O)Nc3cccc(C)c3)ccc21	none
Cc1cc(C)n2cc(CSc3nnnn3-c3ccc(Cl)cc3)nc2n1	CYP2C9 act 2.2
CCN(CC)CCCN(Cc1cc2cc3c(cc2[nH]c1=O)OCCO3)C(=O)Nc1ccc(F)cc1	none
CCn1c(COc2ccc(C)cc2)nnc1SCc1ccc(C#N)cc1	none
CC(=O)NC(=S)Nc1ccc(NC(=O)COc2ccc(Cl)cc2Cl)cc1	CD11b adhes enh 53
COc1c(S(=O)(=O)n2nc(C)cc2C)ccc(Cl)c1Cl	CYP2C9 act 2.3, CYP2C19 inhib 52
O=C(Nc1ccc(Br)c(Cl)c1)c1ccco1	CYP2C19 inhib 66
c1cc(CNc2ccc3c(c2)OCCO3)ccn1	CYP2C19 inhib 73, CYP2C9 inh 62
CN1CCN(Cc2ccc(-c3ccc(Cl)cc3)o2)CC1	CYP2C19 inhib 57.2
COc1ccc(-n2c(Cn3c(=O)sc4ccccc43)nnc2SCC(=O)N2CCCC2)cc1	none
CCCc1nc2sc3ccccc3c(=O)c2c(=O)n1Cc1ccco1	none
Cc1ccc(NC(=S)/C(=C(\[O-])c2ccc(C)c([N+](=O)[O-])c2)[n+]2ccccc2)cc1C	CYP2C9 inh 69 (no result: Mac1 fbg inh, CD11b adhes enh)
Cc1cccc(/C=N\NC(=O)c2sccc2-n2cccc2)c1	none (no result: Mac1 fbg inh, CD11b adhes enh)
CCNc1nc(SCc2ccccc2)nc(N2CCOCC2)n1	CYP2C19 inhib 82.1, CYP2C9 inh 67.8
